Holding throughout (assay): DAPPL (digital affinity profiling via proximity ligation, sequencing); 10 mM Tris-HCl pH 7.5, 50 mM NaCl, 1 mM DTT, 4% glycerol, room temperature, 30 min; GST-TFs on glutathione beads, 16-mer random dsDNA library, 0.1% formaldehyde crosslink after washing; high values mean tight binding
What all share (conditions): protein: recombinant; tags: N-terminal GST; dsDNA, one strand shown

The target of experiment [1] is T1, FLI1 (Homo sapiens, UniProt Q01543 1-452).
T1 sequence: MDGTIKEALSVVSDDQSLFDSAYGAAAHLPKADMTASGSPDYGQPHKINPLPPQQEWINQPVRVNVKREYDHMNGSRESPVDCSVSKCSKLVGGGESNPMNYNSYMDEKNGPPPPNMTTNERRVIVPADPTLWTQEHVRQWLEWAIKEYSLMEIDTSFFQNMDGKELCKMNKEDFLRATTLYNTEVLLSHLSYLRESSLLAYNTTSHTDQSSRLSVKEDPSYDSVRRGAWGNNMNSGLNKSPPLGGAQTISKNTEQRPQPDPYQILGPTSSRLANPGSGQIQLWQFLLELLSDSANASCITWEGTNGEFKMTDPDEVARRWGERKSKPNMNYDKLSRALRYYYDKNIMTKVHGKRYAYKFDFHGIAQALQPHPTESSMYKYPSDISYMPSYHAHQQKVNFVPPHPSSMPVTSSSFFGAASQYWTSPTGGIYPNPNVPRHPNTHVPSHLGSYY
The gist of the method:
(§1)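 Each value of binding signal is a hexamer's read frequency for a factor divided by the same hexamer's frequency in the tag-only sample. Barcoded, bead-captured GST fusions of human transcription factors made in yeast were pooled with that sample and incubated with 200 nmole of a random double-stranded 16-mer DNA library in Tris/NaCl/DTT/glycerol buffer at room temperature for 30 min. Washing, 0.1% formaldehyde crosslinking, proximity ligation, PCR and Illumina NextSeq500 sequencing followed.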

Experiment [2] concerns the target T2, ELK1 (Homo sapiens, UniProt P19419 1-428).
T2 sequence: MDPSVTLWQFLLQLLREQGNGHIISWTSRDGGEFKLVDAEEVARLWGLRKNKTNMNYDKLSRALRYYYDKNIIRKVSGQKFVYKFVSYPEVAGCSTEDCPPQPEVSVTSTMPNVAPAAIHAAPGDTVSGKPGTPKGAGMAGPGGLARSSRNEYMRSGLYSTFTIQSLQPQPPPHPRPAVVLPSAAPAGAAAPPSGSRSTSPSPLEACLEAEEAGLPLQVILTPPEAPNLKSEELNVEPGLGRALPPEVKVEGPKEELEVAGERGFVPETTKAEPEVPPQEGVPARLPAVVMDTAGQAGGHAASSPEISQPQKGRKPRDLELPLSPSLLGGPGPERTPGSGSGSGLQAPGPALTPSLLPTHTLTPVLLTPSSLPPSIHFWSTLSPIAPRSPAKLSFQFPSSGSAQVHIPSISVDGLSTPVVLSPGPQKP
The gist of the method: as §1

Experiment [3] addresses T3, GABPA (Homo sapiens, UniProt Q06546 1-454).
T3 sequence: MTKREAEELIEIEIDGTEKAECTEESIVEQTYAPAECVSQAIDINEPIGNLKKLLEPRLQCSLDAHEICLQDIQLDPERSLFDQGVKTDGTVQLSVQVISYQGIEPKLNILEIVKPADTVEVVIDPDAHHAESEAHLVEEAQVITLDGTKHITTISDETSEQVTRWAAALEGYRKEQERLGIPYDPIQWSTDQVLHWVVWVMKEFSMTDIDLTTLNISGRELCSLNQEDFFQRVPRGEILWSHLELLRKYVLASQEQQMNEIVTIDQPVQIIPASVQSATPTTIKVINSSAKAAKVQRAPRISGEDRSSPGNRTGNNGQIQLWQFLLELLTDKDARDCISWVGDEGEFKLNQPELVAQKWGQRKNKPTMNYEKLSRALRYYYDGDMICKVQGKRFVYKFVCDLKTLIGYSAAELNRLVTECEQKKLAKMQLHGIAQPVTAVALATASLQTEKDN
In a few lines: as §1

In experiment [4] the target is T4, ERG (Homo sapiens, UniProt P11308 1-479).
T4 sequence: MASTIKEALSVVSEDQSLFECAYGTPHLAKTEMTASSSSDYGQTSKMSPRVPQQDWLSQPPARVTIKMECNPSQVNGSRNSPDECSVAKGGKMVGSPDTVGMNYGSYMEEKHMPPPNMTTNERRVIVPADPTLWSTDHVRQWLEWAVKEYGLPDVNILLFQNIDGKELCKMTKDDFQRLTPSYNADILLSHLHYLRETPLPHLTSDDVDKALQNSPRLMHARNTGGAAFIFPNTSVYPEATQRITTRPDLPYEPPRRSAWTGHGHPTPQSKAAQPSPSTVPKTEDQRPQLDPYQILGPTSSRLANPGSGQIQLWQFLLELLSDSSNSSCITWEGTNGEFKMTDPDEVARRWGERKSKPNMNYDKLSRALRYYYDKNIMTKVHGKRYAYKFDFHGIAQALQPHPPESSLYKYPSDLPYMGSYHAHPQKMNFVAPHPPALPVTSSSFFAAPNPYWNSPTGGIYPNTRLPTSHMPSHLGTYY
The gist of the method: as §1

Experiment [5] concerns the target ELF1 (Homo sapiens, UniProt P32519 1-619). The gist of the method: as §1
Experiment [6] addresses T5, EHF (Homo sapiens, UniProt Q9NZC4 1-300).
T5 sequence: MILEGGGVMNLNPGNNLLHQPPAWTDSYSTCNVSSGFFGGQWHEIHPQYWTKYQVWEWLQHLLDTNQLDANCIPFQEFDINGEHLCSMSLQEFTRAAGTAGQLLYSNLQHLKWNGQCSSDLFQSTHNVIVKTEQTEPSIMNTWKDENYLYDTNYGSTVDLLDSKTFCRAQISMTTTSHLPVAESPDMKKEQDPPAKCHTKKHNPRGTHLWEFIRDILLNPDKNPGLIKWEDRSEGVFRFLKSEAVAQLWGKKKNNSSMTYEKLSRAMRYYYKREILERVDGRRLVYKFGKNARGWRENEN
The gist of the method:
as §1

Experiment [7] concerns the target SPI1 (Homo sapiens, UniProt P17947 1-270). In a few lines: as §1
In experiment [8] the target is SPIB (Homo sapiens, UniProt Q01892 1-262). In a few lines: as §1
The target of experiment [9] is T6, ELK3 (Homo sapiens, UniProt P41970 1-407).
T6 sequence: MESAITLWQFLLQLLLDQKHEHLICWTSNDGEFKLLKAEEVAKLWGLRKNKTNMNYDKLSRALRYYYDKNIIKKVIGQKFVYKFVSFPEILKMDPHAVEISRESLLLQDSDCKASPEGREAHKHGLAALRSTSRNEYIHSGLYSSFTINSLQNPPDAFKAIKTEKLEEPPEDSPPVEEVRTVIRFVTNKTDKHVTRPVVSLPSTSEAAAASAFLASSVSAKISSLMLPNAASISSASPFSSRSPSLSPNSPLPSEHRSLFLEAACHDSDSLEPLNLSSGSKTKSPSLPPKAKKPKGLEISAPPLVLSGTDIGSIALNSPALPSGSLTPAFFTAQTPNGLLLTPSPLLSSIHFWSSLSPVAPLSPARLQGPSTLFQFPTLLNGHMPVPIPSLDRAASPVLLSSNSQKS
In a few lines:
as §1

The target of experiment [10] is T7, FEV (Homo sapiens, UniProt Q99581 1-238).
T7 sequence: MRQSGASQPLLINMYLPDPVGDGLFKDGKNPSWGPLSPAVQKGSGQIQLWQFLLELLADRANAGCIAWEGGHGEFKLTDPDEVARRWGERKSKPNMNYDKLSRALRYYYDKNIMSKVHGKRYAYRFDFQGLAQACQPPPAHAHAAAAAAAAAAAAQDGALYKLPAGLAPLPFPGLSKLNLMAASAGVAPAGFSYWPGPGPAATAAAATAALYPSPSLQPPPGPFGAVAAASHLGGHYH
The gist of the method:
as §1

Experiment [11] addresses ETV5 (Homo sapiens, UniProt P41161 1-510). In a few lines: as §1
Experiment [12] has as its target T8, SPIC (Homo sapiens, UniProt Q8N5J4 1-248).
T8 sequence: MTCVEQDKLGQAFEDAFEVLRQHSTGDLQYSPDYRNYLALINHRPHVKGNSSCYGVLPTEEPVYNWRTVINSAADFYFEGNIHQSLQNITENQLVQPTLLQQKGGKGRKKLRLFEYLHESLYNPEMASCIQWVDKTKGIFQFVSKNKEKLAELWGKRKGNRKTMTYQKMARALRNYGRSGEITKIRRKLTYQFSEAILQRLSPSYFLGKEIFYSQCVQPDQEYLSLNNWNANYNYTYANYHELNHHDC
In a few lines: as §1

In experiment [13] the target is ELF4 (Homo sapiens, UniProt Q99607 1-663). The gist of the method:
as §1

For experiment [14], the target named is T9, ELK4 (Homo sapiens, UniProt P28324-2 1-405).
T9 sequence: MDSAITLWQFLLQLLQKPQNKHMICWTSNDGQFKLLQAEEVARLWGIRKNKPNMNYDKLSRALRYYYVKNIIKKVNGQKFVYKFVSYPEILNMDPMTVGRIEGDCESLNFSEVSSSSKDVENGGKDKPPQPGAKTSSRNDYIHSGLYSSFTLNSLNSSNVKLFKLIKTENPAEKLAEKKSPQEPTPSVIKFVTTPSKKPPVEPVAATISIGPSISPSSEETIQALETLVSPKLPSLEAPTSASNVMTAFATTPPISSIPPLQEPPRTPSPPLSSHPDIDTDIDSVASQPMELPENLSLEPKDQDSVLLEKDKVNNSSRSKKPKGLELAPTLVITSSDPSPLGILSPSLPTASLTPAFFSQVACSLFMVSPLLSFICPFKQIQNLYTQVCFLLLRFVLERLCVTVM
In a few lines:
as §1

Experiment [15] has as its target T10, ETV2 (Homo sapiens, UniProt O00321 1-342).
T10 sequence: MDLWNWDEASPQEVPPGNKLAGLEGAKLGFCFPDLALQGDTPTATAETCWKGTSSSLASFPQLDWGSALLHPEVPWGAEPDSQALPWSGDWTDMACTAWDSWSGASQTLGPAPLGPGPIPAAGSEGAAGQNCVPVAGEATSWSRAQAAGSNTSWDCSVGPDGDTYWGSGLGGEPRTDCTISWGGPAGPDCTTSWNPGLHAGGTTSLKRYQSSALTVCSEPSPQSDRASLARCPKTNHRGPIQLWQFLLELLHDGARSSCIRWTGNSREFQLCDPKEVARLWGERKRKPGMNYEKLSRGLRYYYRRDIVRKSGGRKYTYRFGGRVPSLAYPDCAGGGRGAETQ
The gist of the method:
as §1

The target in experiment [16] is T11, ELF3 (Homo sapiens, UniProt P78545 1-371).
T11 sequence: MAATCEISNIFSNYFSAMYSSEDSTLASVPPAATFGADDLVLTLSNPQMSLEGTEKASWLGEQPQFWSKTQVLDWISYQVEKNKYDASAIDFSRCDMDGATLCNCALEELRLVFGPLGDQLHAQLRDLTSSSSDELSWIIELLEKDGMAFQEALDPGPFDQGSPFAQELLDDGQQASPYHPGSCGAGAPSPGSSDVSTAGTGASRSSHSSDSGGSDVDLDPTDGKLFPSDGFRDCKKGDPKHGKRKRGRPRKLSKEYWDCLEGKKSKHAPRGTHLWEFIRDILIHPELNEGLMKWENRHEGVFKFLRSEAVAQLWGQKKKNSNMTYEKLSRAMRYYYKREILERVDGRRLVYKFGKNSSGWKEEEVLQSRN
In a few lines: as §1

In experiment [17] the target is ETV1 (Homo sapiens, UniProt P50549 1-477). The gist of the method:
as §1

For 2 sequences, binding signal results are on record in PMC7862700, “An all-to-all approach to the identification of sequence-specific readers for epigenetic DNA modifications on cytosine”.

ELF4, sequence (Q99607 whole entry): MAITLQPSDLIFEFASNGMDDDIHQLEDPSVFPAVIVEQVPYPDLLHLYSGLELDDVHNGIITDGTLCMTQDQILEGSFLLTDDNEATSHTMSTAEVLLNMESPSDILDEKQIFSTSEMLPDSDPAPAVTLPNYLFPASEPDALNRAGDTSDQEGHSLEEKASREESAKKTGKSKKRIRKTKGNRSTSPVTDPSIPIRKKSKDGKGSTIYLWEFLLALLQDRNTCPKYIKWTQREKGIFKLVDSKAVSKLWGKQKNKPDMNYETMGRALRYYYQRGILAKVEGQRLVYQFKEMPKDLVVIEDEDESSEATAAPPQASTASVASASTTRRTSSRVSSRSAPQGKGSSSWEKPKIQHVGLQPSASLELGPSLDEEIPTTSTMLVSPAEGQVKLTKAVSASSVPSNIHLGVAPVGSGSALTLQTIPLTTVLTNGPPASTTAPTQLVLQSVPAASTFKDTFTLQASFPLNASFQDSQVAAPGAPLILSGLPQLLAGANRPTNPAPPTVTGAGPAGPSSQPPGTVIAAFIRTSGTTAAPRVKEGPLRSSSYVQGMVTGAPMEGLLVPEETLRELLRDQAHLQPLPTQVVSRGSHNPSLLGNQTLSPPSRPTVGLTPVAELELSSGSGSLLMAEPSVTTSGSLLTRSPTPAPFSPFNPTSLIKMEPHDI
SPIB, sequence (Q01892 whole entry): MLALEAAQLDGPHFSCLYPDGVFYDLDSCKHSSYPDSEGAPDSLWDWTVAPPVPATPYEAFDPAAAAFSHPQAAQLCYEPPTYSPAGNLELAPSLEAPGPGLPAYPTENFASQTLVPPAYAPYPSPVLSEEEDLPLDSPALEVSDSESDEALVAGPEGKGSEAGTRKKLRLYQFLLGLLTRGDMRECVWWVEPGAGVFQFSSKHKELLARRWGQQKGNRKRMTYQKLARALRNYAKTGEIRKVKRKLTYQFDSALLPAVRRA
ETV5, sequence (P41161 whole entry): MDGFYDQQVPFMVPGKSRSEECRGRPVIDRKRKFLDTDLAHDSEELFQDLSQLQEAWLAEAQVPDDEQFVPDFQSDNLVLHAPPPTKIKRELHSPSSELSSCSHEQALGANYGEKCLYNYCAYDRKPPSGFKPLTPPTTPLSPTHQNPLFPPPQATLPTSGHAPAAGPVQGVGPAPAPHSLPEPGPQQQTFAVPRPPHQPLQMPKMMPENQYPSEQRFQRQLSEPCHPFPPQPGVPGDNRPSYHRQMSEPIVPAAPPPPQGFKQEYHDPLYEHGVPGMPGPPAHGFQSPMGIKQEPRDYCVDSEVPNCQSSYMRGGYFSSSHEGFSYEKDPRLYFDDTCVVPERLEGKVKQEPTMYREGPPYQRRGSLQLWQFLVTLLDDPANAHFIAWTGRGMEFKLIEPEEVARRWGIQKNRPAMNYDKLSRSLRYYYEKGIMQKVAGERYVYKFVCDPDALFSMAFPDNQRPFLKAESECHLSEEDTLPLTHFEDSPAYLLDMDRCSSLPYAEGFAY
ETV1, sequence (P50549 whole entry): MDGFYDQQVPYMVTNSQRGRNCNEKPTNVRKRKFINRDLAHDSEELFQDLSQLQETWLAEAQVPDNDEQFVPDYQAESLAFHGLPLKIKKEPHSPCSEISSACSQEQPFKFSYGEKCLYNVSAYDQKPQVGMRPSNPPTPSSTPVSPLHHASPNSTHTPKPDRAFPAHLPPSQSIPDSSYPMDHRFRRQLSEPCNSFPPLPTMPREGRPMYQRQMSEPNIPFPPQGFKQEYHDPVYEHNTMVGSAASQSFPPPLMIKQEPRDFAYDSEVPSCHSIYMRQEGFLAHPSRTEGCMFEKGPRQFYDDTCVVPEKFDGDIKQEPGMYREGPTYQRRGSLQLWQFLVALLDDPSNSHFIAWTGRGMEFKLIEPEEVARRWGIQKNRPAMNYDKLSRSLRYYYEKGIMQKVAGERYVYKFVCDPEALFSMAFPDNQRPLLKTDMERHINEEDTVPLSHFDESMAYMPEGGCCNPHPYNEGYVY
ELF1, sequence (P32519 whole entry): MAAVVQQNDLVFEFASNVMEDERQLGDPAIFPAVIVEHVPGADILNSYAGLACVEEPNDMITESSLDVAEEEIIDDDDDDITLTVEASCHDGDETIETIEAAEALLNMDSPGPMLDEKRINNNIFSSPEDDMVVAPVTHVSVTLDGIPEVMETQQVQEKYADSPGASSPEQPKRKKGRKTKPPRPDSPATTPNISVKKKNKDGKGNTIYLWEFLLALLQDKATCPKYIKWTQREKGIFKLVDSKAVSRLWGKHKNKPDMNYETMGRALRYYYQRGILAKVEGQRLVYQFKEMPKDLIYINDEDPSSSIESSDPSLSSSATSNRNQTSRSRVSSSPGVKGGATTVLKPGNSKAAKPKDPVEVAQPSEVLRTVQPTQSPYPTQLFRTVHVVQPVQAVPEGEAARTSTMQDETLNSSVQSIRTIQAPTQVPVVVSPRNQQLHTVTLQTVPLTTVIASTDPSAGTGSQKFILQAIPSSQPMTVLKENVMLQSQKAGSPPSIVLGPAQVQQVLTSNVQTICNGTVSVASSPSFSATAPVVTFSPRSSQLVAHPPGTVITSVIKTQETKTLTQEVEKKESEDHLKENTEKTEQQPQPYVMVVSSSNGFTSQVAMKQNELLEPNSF

Consider CGTCAA, for which the binding signal was 1.2 fold enrichment (6-mer frequency, TF over GST control) in experiment [1]; 1.15 fold enrichment (6-mer frequency, TF over GST control) in experiment [2]; 1.19 fold enrichment (6-mer frequency, TF over GST control) in [3]; 1.11 fold enrichment (6-mer frequency, TF over GST control) in experiment [4]; 1.11 fold enrichment (6-mer frequency, TF over GST control) in experiment [5]; 1.12 fold enrichment (6-mer frequency, TF over GST control) in experiment [6]. The binding signal in [7] is 1.01 fold enrichment (6-mer frequency, TF over GST control); in experiment [8] it was 1.27 fold enrichment (6-mer frequency, TF over GST control); in experiment [9], 1.06 fold enrichment (6-mer frequency, TF over GST control); in [10] it was 1.08 fold enrichment (6-mer frequency, TF over GST control); in experiment [11] it was 1.08 fold enrichment (6-mer frequency, TF over GST control); in experiment [12], 1.19 fold enrichment (6-mer frequency, TF over GST control). The binding signal in experiment [13] was 1.15 fold enrichment (6-mer frequency, TF over GST control); in experiment [14] it was 1.12 fold enrichment (6-mer frequency, TF over GST control); in experiment [15] it was 1.2 fold enrichment (6-mer frequency, TF over GST control); in [16], 1.2 fold enrichment (6-mer frequency, TF over GST control); in [17], 1.12 fold enrichment (6-mer frequency, TF over GST control).
Turning to CACCAC, the binding signal in experiment [1] was 1.15 fold enrichment (6-mer frequency, TF over GST control); in experiment [2], 1.2 fold enrichment (6-mer frequency, TF over GST control); in experiment [3], 1.23 fold enrichment (6-mer frequency, TF over GST control); in experiment [4], 1.18 fold enrichment (6-mer frequency, TF over GST control); in experiment [5] it was 1.18 fold enrichment (6-mer frequency, TF over GST control); in experiment [6] it was 1.11 fold enrichment (6-mer frequency, TF over GST control). The binding signal in experiment [7] was 1.18 fold enrichment (6-mer frequency, TF over GST control); in experiment [8], 1.14 fold enrichment (6-mer frequency, TF over GST control); in experiment [9], 1.06 fold enrichment (6-mer frequency, TF over GST control); in experiment [10] it was 1.19 fold enrichment (6-mer frequency, TF over GST control); in experiment [11], 1.1 fold enrichment (6-mer frequency, TF over GST control); in experiment [12] it was 1.3 fold enrichment (6-mer frequency, TF over GST control). For the same sequence, the binding signal in experiment [13] is 1.13 fold enrichment (6-mer frequency, TF over GST control); in [14], 1.22 fold enrichment (6-mer frequency, TF over GST control); in [15] it was 1.14 fold enrichment (6-mer frequency, TF over GST control); in experiment [16], 1.24 fold enrichment (6-mer frequency, TF over GST control); in experiment [17], 1.16 fold enrichment (6-mer frequency, TF over GST control).
